These results are taken from PubChem BioAssay AID1851 (National Center for Advancing Translational Sciences (NCATS), 2009).

One may read the AC50 as the concentration at which the activity in the assay is half-maximal.

Each structure is given as a SMILES string. The whole screen tested about 16,000 compounds, of which about 5,800 (36%) were called active. About 23% were inconclusive and are not listed. Some of the results follow. A number with no mark means an inactive call. Calls follow the shape of the dose curve; as a rule, active = well fitted curve in the direction sought with a large enough effect; inconclusive = small, poorly fitted or top-dose-only effect, or effect the other way; inactive = no such curve, though single readings can be large or run the other way.
% is scaled to controls: 0 for no effect and ±100 for the full control effect.

In the experiment the target is Cytochrome P450 2C19 (Homo sapiens) (UniProt P33261). As to the kind of experiment: Cytochrome panel assay with activity outcomes. Conditions: recombinant CYP, pro-luciferin dealkylation, luminescence, p450-cyp2c19; series mostly up to 57.1 µM.
Sequence of Cytochrome P450 2C19 (Homo sapiens) (P33261 whole entry, looked up): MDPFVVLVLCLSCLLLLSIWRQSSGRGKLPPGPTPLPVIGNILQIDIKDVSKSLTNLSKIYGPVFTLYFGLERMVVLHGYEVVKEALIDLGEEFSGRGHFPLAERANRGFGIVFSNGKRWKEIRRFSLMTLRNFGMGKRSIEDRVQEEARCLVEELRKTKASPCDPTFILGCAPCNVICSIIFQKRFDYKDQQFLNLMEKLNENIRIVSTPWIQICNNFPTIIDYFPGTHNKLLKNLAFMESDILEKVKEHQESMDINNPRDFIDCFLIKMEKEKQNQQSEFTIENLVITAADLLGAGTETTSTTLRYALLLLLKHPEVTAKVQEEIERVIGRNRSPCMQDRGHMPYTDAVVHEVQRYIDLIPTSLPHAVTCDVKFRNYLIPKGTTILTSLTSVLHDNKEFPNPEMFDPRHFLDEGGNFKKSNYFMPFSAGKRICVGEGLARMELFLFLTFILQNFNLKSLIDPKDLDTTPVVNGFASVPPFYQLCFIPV
Consider `Nc1ccccc1S(N)(=O)=O`, for which the AC50 result was “inactive”. On the same count and under the same terms, for `Cc1ccc2nc(N/N=C/c3ccccc3C#N)nc(-c3ccccc3)c2c1` the value was 10 µM (active). Consider `Cc1ccc2nc(N/N=C\c3cccc(C)n3)cc(C)c2c1`, for which the activity, negative = inhibition is -12.3% [at 11.4 µM]. For `Cc1nc(N/N=C/c2ccccc2)nc(N(C)c2ccccc2)c1[N+](=O)[O-]`, the AC50 entry was “inactive”. `Cc1cccc(N2CCN(C(=O)CSCc3c(C)noc3C)CC2)c1C`: the AC50 is 17.8 µM (active).

For `Cc1noc(C)c1C(=O)N1CCC2(CCCN(c3ccccc3)C2)CC1`, the AC50 entry is “inactive”. For `Cc1ccc(NC(=S)Nc2nc(CC(=O)Nc3ccccc3)cs2)cc1`, the AC50 was 3.98 µM (active).

In the case of `COCCn1c(=O)c(-c2cccc(C#N)c2)nc2cnc(N3CCOCC3)nc21`, the AC50 result was “inactive”. On the same count and under the same terms, the same measure for `COc1ccc(C(=O)Nc2scc(-c3ccc(Cl)cc3Cl)c2C(N)=O)cc1`: 1.26 µM (active); for `NC(=O)OC[C@H](O)COc1ccc(Cl)cc1`: “inactive”. Still for that read-out and setting: the same measure for `CC(C)COc1ccc(C(=O)Nc2scc(-c3ccc(Cl)cc3Cl)c2C(N)=O)cc1`: 2.82 µM (active); for `COc1cccc(-c2ccc3ncnc(NCCc4c[nH]c5ccc(OC)cc45)c3c2)c1`: 3.16 µM (active); for `COC(=O)c1nn(-c2ccc(OC)cc2)c(=O)cc1Oc1cccc(Cl)c1`: 14.1 µM (active). On to `CS(=O)(=O)c1ccccc1COC(=O)Nc1ccc(Cl)cc1`, for which the AC50 was 2.51 µM (active). The same measure, in the same setting: for `C/C(=N\Nc1ccc([N+](=O)[O-])cc1)c1cccc(N)c1` the value was 1.26 µM (active). The same measure, in the same setting: the same measure for `COc1cccc(Cn2c(NCc3cccnc3)nc3c2c(=O)n(C)c(=O)n3C)c1`: 17.8 µM (active); for `CCCn1c(=O)c2c(ncn2C)n(CCC)c1=O`: “inactive”; for `CCC(=O)O[C@@H]1[C@H](C)O[C@H](O[C@H]2[C@@H](N(C)C)[C@H](O)[C@@H](O[C@@H]3[C@@H](CC=O)C[C@@H](C)[C@@H](O)/C=C\C=C/C[C@@H](C)OC(=O)C[C@@H](OC(=O)CC)[C@H]3OC)O[C@H]2C)C[C@]1(C)O`: “inactive”. Same read-out and setting: for `Cn1cccc1C(=O)N1CCC[C@@]2(CCN(c3ccncc3)C2)C1` the value was 6.31 µM (active). Turning to `N=C(N)SCc1ccc(Cl)cc1Cl` (tested in a mixture with another compound), the activity, negative = inhibition is -2.42% [at 11.4 µM]. Consider `Cc1cc(C(C#N)c2cccc(Cl)c2)n2ncnc2n1` (stereo not drawn), for which the AC50 was 28.2 µM (active). The same measure, in the same setting: for `O=C(NNC(=S)Nc1ccccc1)c1ccco1` the value was “inactive”. On the same count and under the same terms, for `COc1ncc2nc(-c3cc(F)cc(F)c3)c(=O)n(C3CC3)c2n1` the value was “inactive”. Take `CCCC(=O)Nc1cc(-c2cn3cccnc3n2)ccc1OC`: the AC50 result was “inactive”.

As for `COc1ccc(C(=O)OC(C)CN2CCN(C)CC2)cc1OC` (stereo not drawn), the AC50 entry is “inactive”. Consider `Oc1ccc(CNCc2ccccc2)c2cccnc12`, for which the activity, negative = inhibition was -5.63% [at 11.4 µM]. Consider `O=[N+]([O-])c1ccc(N2CCCCC2)c(Cl)c1N1CCCCC1`, for which the AC50 was 1.41 µM (active). On the same count and under the same terms, the same measure for `COc1ccc(-c2nnn(CC(=O)N(CC(=O)NCCC(C)C)Cc3cccs3)n2)cc1OC`: 1.12 µM (active); for `Nc1c(C(=O)NCc2ccccc2)sc2nc3c(cc12)C(=O)CCC3`: “inactive”; for `COCCNc1nc(SCc2ccccc2)nc2sc3c(c12)CCC3`: 4.47 µM (active). Same read-out and setting: for `CS(=O)(=O)Nc1cccc(-c2cncnc2-n2ccnc2)c1` the value was “inactive”; for `CC(=O)N1CCC[C@@]2(CCN(Cc3nccs3)C2)C1`, “inactive”; for `COCCn1c(=O)c(-c2ccc(OC)cc2)nc2cnc(N3CCNCC3)nc21`, “inactive”. Same read-out and setting: for `Fc1ccc(COc2ccc(Br)cc2CNCc2ccncc2)cc1` the value was 0.1 µM (active). `N#Cc1c(-c2cccs2)nc(SCC(=O)c2cccs2)[nH]c1=O`: the AC50 was 15.8 µM (active).

Turning to `O=c1c(-c2ccccc2)nc2cnc(N3CCOCC3)nc2n1CCc1ccccc1`, the AC50 result is “inactive”. Regarding `FC(F)(F)c1ccccc1-c1nc(N2CCOCC2)c2ccccc2n1`, the half-maximal activity concentration (AC50) is 15.8 µM (active). On the same count and under the same terms, the same measure for `Fc1cc(Br)ccc1NC(=S)NCCc1ccccc1`: 1.58 µM (active); for `O=C(CN1CCN(C2CCCCC2)CC1)NCCC1=CCCCC1`: “inactive”. The same measure, in the same setting: for `C[C@H](C(=O)O)c1cccc(Oc2ccccc2)c1` the value was “inactive”; for `CCOC(=O)c1sc(N(Cc2ccccc2)C(=O)CN2C(=O)CN(C)C2=O)nc1C`, 15.8 µM (active). On the same count and under the same terms, the same measure for `CCCc1nnc(SCC(=O)O)n1/N=C/c1ccc2c(c1)OCO2`: “inactive”; for `CCN(CC)c1ccc(NC(=O)c2cccc(F)c2)c(C)c1`: 15.8 µM (active). `NCCCCNS(=O)(=O)c1ccc2c(Cl)cccc2c1`: the AC50 is 0.00251 µM (active). The same measure, in the same setting: for `c1ccc(C(c2ccccc2)N2CC3(CCNCC3)C2)cc1` the value was “inactive”; for `CN(C)C(=O)c1ccc(-c2ccc3ncnc(N4CCOCC4)c3c2)cc1`, “inactive”. Same read-out and setting: for `O=C(c1ccc(F)cc1)C1CCN(CCCCc2ccccc2)CC1` the value was “inactive”. Same read-out and setting: the same measure for `COC(=O)c1ccc(C2C(Oc3ccccc3)C(=O)N2CCc2ccc(OC)c(OC)c2)cc1` (stereo not drawn): 1.58 µM (active). As for `COC(=O)Nc1ccc2[nH]cc(CCNC(C)=O)c2c1`, the AC50 entry was “inactive”.

Consider `Cc1cc(Cl)nc(NC(=O)CSc2ccc(Cl)cc2)n1`, for which the activity, negative = inhibition is 34.4% [at 11.4 µM]. As for `Cn1c(C(=O)Nc2ccccc2)cc2sccc21`, the AC50 is 2.51 µM (active). `Cc1ccccc1NC(=O)c1cccc2nc3ccccc3nc12`: the AC50 is 3.55 µM (active). The same measure, in the same setting: for `O=C(c1cnccn1)N1CCC2(CC1)CCN(C(c1ccccc1)c1ccccc1)CC2` the value was “inactive”. Same read-out and setting: the same measure for `CCCn1nnnc1-c1cccc(Cl)c1`: 5.01 µM (active); for `O=C(N/N=C\c1cn(-c2ccccc2)nc1-c1ccccc1)c1ccc(Br)o1`: 2 µM (active). Turning to `COc1cc2c(cc1OC)-c1cc(NCc3ccccn3)nc(=O)n1CC2`, the AC50 result was “inactive”. The same measure, in the same setting: for `CCOC(=O)Nc1ccc(C(=O)NCC2CCCO2)cc1` (stereo not drawn) the value was “inactive”; for `FC(F)(F)c1ccccc1-c1ccc2ncnc(NCc3cccs3)c2c1`, 3.16 µM (active); for `COCCN(C(=O)c1ccco1)c1nnc(-c2ccc(OC)cc2)s1`, 15.8 µM (active). The same measure, in the same setting: the same measure for `CN(C)CC[C@H](c1ccc(Br)cc1)c1ccccn1`: “inactive”.

Take `COc1ccccc1NC(=O)CN1CCN(c2ccccc2F)CC1`: the AC50 is 2.51 µM (active). Same read-out and setting: the same measure for `CC(=O)N1c2c(cc(Br)cc2S(=O)(=O)NCC2COc3ccccc3O2)CC1C` (stereo not drawn): 3.16 µM (active); for `CCC(C(=O)Nc1cccc(C(F)(F)F)c1)c1ccccc1` (stereo not drawn): “inactive”. Take `COc1ccc(C(=O)NC2(C(F)(F)F)C(=O)Nc3c2c(=O)[nH]c(=O)n3CCc2ccc(OC)c(OC)c2)cc1` (stereo not drawn): the AC50 result was “inactive”. Still for that read-out and setting: for `Cc1cccc(NC(=O)c2cccc(N3C(=O)C4C5CCC(C5)C4C3=O)c2)c1C` (stereo not drawn) the value was “inactive”; for `CS(=O)(=O)c1ccc([C@H](O)[C@H](CO)NC(=O)C(Cl)Cl)cc1`, “inactive”; for `COc1cc(-c2nnc(SC/C=C/c3ccccc3)n2N)cc(OC)c1OC`, 15.8 µM (active). Take `Cc1ccc(OCCOCCn2ccnc2)c(Br)c1`: the AC50 is 0.0158 µM (active). Regarding `COc1ccc(-c2csc(-n3ncc(-c4cccs4)c3N)n2)cc1`, the AC50 entry was “inactive”. Consider `CC(C)(SCc1ccccc1)[C@H](N)C(=O)O`, for which the activity, negative = inhibition is 1.45% [at 11.4 µM].

Take `O=C(Nc1nnc(C2CC2)s1)c1ccncc1`: the AC50 was 17.8 µM (active).

As for `C/C(CCN1CCCc2nc(C)c(C)cc21)=N\OC[C@@H](O)COCc1ccco1`, the activity, negative = inhibition was 7.43% [at 11.4 µM]. As to `COc1ccc(CNc2nc(-c3c(C)noc3C)nc3ccccc23)c(OC)c1`, the AC50 is 3.16 µM (active). Same read-out and setting: for `Cc1ccccc1-c1cncnc1Nc1ccccc1` the value was 3.16 µM (active). In the case of `CCN=C(N)CSS(=O)(=O)O`, the activity, negative = inhibition is -0.003% [at 11.4 µM]. With `CCn1ncc(/C=C/C(=O)NCc2cn(C)nc2C)c1C`, the AC50 entry was “inactive”. Same read-out and setting: for `O=c1c(O)c(-c2ccc(O)c(O)c2)oc2cc(O)cc(O)c12` the value was “inactive”. The same measure, in the same setting: the same measure for `COCCCNC(=O)C1C2C=CC3(CN(Cc4ccc(C)cc4)C(=O)C13)O2` (stereo not drawn): “inactive”; for `COc1ccccc1CCn1c(=O)c(-c2ccccc2)nc2cncnc21`: 0.631 µM (active); for `Cc1cc2cc3c(cc2nc1SCC(=O)Nc1c(C)cccc1C)CCC3`: 3.55 µM (active). On the same count and under the same terms, the same measure for `N[C@@H](Cn1cc(F)c(=O)[nH]c1=O)C(=O)O`: “inactive”; for `O=C1c2ccccc2C(=O)N1Cc1cc(-c2ccccc2Cl)no1`: 10 µM (active); for `O=c1[nH]c(=O)n(Cc2ccco2)c2c1C(C(F)(F)F)(C(F)(F)F)N=C(CCC1CCCCC1)N2`: “inactive”. As to `O=C(O)CN1CCN(Cc2ccccc2)C1=O`, the AC50 was 6.31 µM (active).

Consider `c1cc(CNCCCN2CCOCC2)ccn1`, for which the AC50 was 7.94 µM (active). Same read-out and setting: the same measure for `Cc1ccc(S(=O)(=O)NC(=O)NN2C[C@H]3CCC[C@@H]3C2)cc1`: “inactive”; for `COc1cccc(Nc2ncc3nc(-c4cn(C)c5ccccc45)c(=O)n(CCC#N)c3n2)c1`: “inactive”; for `CCOC(=O)c1c(C)[nH]c(C)c1C(=O)COC(=O)c1ccc(S(=O)(=O)N(CC)CC)cc1`: 1.12 µM (active). Consider `COc1ccc(/C=C(/C#N)C(=O)Nc2cc(C)ccc2C)cc1C(=O)O`, for which the AC50 entry was “inactive”. For the molecule `CC(C)(C)c1cc2c(O)c(c1)Cc1cc(C(C)(C)C)cc(c1O)Cc1cc(C(C)(C)C)cc(c1O)Cc1cc(C(C)(C)C)cc(c1O)Cc1cc(C(C)(C)C)cc(c1O)Cc1cc(C(C)(C)C)cc(c1O)Cc1cc(C(C)(C)C)cc(c1O)Cc1cc(C(C)(C)C)cc(c1O)C2`, the activity, negative = inhibition was -8.28% [at 11.4 µM]. As for `C[C@@H](CCC(=O)O)C(=O)O`, the activity, negative = inhibition was 30.5% [at 11.4 µM].

For `COc1cc(CC(=O)O)c(C(C)=O)cc1OC`, the AC50 entry was “inactive”. The same measure, in the same setting: for `Nc1ccccc1C(=O)/C=C\c1ccc2c(c1)OCO2` the value was 1 µM (active). As to `COc1cccc(-c2nccc(-n3ccnc3)n2)c1`, the AC50 is 2.51 µM (active). On the same count and under the same terms, for `O=c1cnc2cnc(Nc3ccccc3)nc2n1C[C@H]1CCCO1` the value was “inactive”; for `CCN(CC)CCCCCCCCOC(=O)c1cc(OC)c(OC)c(OC)c1`, “inactive”; for `COc1ccc(CNc2ncncc2-c2ccccc2C(F)(F)F)c(OC)c1`, 1.58 µM (active). The same measure, in the same setting: the same measure for `COc1cccc(-c2nc(NCc3ccccc3)c3ccccc3n2)c1`: 3.98 µM (active).
